The source of these data is the supplement of paper PMC10646978.

Unmarked numbers belong to inactive results.

This experiment has as its system RAW-Dual (murine macrophage reporter line). Kind of experiment: viability score (confluency relative to resting cells, overnight) (fraction); higher = more viable, active = viable (0.7 or more). The note with it: modulator concentration 10 µM. The procedure, abridged: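 RAW-Dual macrophages in 384-well plates were exposed overnight to compound at 10 μM final. Confluency was imaged with IncuCyte, and two confluency masks were generated with IncuCyte software over all imaged wells. The viability score is confluency expressed relative to resting cells. Compounds were called viable if both masks exceeded 70% of resting cells.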
Regarding `CCCOc1ccc(C=CC(=O)Nc2ccc(S(=O)(=O)Nc3ncccn3)cc2)cc1OC`, the viability score was 1.01 (active).
Take `CN(C)C1C(O)=C(C(N)=O)C(=O)C2(O)C(O)=C3C(=O)c4c(O)cccc4C(C)(O)C3CC12.Cl` (stereo not given): the viability score was 1 (active).
In the case of `O=c1oc2cc(O)ccc2c2ccccc12`, the viability score was 0.782 (active).
To `CC(C)Oc1cccc(C(=O)NC(=S)N2CCN(c3ccc([N+](=O)[O-])cc3)CC2)c1` belongs 1.02 (active); to `O=c1[nH]nc(Br)c(=O)[nH]1`, 0.992 (active).
To `NC(CO)(CO)CO.O=C(c1ccccc1)c1ccc2n1CCC2C(=O)O` (stereo not given) belongs 1.01 (active); to `O=C(NCCN1CCN(c2ccc(F)cc2)CC1)c1ccno1`, 0.999 (active).
Next, `N[C@H](Cc1ccccc1)C(=O)O`: 1 (active); `O=c1[nH]c(NN=Cc2c3ccccc3cc3ccccc23)nc2ccccc12`: 0.999 (active); `Clc1ccc(Nc2nc3nonc3nc2NC2C3CC4CC(C3)CC2C4)cc1` (stereo not given): 0.931 (active).
With `CCN(CC)CCOC(=O)C(c1ccccc1)C1CCCCC1.Cl` (stereo not given), the viability score was 0.948 (active).
Next, `CCOC(C#CCN(CC)CC)(c1ccccc1)c1ccccc1.Cl`: 0.0625; `CCC(=O)c1c(O)cc(O)cc1O`: 0.999 (active).
Next, `C[C@@H]1CCN(C(=O)CC#N)C[C@@H]1N(C)c1ncnc2[nH]ccc12.O=C(O)CC(O)(CC(=O)O)C(=O)O`: 0.603; `Nc1ccc(O)c(C(=O)O)c1`: 0.989 (active); `COc1cc(C2CC3CC2C(C)C3(C)C)ccc1O` (stereo not given): 1.01 (active).
Next, `CCOc1ccc2nc(SC(c3ccccc3)c3ccccc3)sc2c1`: 0.661; `COc1c(C)cnc(Cn2cccc(-c3nc(C)no3)c2=O)c1C`: 0.997 (active).
Take `COc1ccc(C=C(NC(=O)c2ccccc2)C(=O)NCCC(=O)OCc2ccccc2)cc1`: the viability score was 1.01 (active).
Next, `C=CCc1ccccc1OCC(O)CNC(C)C.Cl` (stereo not given): 0.978 (active); `COc1ccc(OC)c(S(=O)(=O)NCC2CC(=O)N(c3ccc(Cl)cc3)C2)c1` (stereo not given): 1.01 (active); `O=[N+]([O-])c1ccc(C=CC=Nc2ccc(-c3nc4ccccc4s3)c(O)c2)cc1`: 0.994 (active).
Next, `c1ccc2nc3c(cc(N4CCOCC4)c4ccccc43)nc2c1`: 1.01 (active); `O=C(Cn1c(C(F)(F)F)nc2ccccc21)c1ccc(OC(F)F)cc1`: 1.01 (active); `CCN(CC)CCOCCOC(=O)C1(c2ccccc2)CCCC1` [Prestw-387]: 0.993 (active).
To `COCCNc1nc(SCC(=O)Nc2cccc(C(F)(F)F)c2)nc2ccccc12` belongs 0.956 (active); to `CC1(C)CC(=O)C2=C(C1)OC(N)=C(C#N)C21C(=O)Nc2ccc(Br)cc21` (stereo not given), 1.01 (active).
Consider `O=c1c2ccccc2n(Cc2nc(-c3ccc(F)c(F)c3)no2)c(=O)n1C1CC1`, for which the viability score is 0.971 (active).
Next, `C[C@H](Oc1cc(-c2cnn(C3CCNCC3)c2)cnc1N)c1c(Cl)ccc(F)c1Cl`: 0.998 (active).
To `COc1ccc(Cl)cc1C(=O)NCCc1ccc(S(=O)(=O)NC(=O)NC2CCCCC2)cc1` belongs 1 (active); to `CS(=O)(=O)NCc1cccc(Oc2ccc(F)cc2)c1`, 0.997 (active).
To `COc1cccc(-n2c(SCc3ccc(F)cc3)nc3c([nH]c4ccccc43)c2=O)c1` belongs 0.972 (active); to `CCCCSc1nnc2c(n1)OC(c1cccc(O)c1)Nc1ccc(Br)cc1-2` (stereo not given), 1.02 (active).
For `Cl.Cl.Cn1cc(CNCC2CCN(c3ncc(C(=O)NO)cn3)CC2)c2ccccc21`, the viability score is 0.0605.
To `O=C(NCCCCNC(=O)c1cncc(Br)c1)c1cncc(Br)c1` belongs 0.991 (active); to `COC(=O)C1=CN(CC2CCCO2)C=C(C(=O)OC)C1c1cccc(F)c1` (stereo not given), 0.954 (active).
To `COc1ccc(OC)c2sc(NC(=O)C(C)C)nc12` belongs 0.993 (active).
To `CCOC(=O)CC(C(=O)OCC)P(=O)(c1ccccc1)c1ccccc1` (stereo not given) belongs 1.01 (active); to `CC1CC(=O)C2=C(C1)OC(N)=C(C#N)C2c1ccc(Cl)cc1` (stereo not given), 0.992 (active).
For `CC(=O)OC(OC(C)=O)c1ccc([N+](=O)[O-])cc1`, the viability score is 1 (active).
